High-throughput results (PubChem)
U2OS ROS induce: inducers of reactive oxygen species in cancer cells; AID 624156; ROS induction (% of piperlongumine), % at 10 µM; actives 2% (n = 46,000); U2OS ROS induction, H2DCF-DA fluorescence; in the data active = ROS induction above about 79%, passing the limit was not always enough;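 also: 0% = DMSO vehicle median and 100% = reference compound median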
The depositor's hits bear a star. Many of the other results were omitted from the sample, so hits are more common in it than they were.

How did O=C(O)CCC(=O)c1ccc2c(c1)OCCCO2 do in these assays?
U2OS ROS induce: 10

What do the screens show for `COC(=O)c1ccc([C@H]2C(C#N)=C(N)C(C#N)(C#N)C3=CCC(C(C)(C)C)C[C@@H]32)cc1` (some centres not stated)?
U2OS ROS induce: 226*

How did Cc1ccc(SCc2cc(=O)[nH]c(Nc3nc(C)c4ccccc4n3)n2)cc1 do in these assays?
U2OS ROS induce: -14

What do the screens show for `CCN(CC)S(=O)(=O)c1ccc2oc(C(=O)Nc3cccc(Cl)c3)c(C)c2c1`?
U2OS ROS induce: 39

What do the screens show for `O=C(/C=C/c1ccccc1)Nc1ccc2[nH]c(=O)[nH]c2c1`?
U2OS ROS induce: 1

How did COc1ccc(NC(=O)Nc2ccc3c(c2)C(=O)N([C@H](C)CO)C[C@H](C)[C@@H](CN(C)Cc2ccc(C(=O)O)cc2)OCCCC[C@@H](C)O3)cc1 do in these assays?
U2OS ROS induce: 48

Results for COC(=O)c1cc(CO)cc(O)c1C(=O)c1c(O)cccc1O ?
U2OS ROS induce: 2

What do the screens show for `O=C(O)c1cccc(S(=O)(=O)NCC2CCCO2)c1` (configuration not stated)?
U2OS ROS induce: 11

Results for C[C@H]1CN([C@@H](C)CO)C(=O)CCCn2cc(nn2)CO[C@H]1CN(C)S(=O)(=O)c1ccccc1 ?
U2OS ROS induce: -22

What do the screens show for `CC1CCN(C(=O)c2ccccc2Br)CC1`?
U2OS ROS induce: 0

How did CCOc1ccc(NC(=O)CC(C)Cc2cc(C)cc(C)c2)cc1 (configuration not stated) do in these assays?
U2OS ROS induce: -10

Results for COc1ccc(-c2cc(C(=O)OCC(=O)c3ccccc3)c3cccc(Cl)c3n2)cc1 ?
U2OS ROS induce: -4

What do the screens show for `COC(=O)C(CC#Cc1ccc2c(c1)[C@]1(C(=O)N2)[C@H](C(=O)N2CCCCCCC2)[C@H]2C(=O)O[C@H](c3ccccc3)[C@H](c3ccccc3)N2[C@@H]1c1ccc(OCCO)cc1)C(=O)OC`?
U2OS ROS induce: 104*

What do the screens show for `C[C@@H]1CN([C@H](C)CO)C(=O)Cc2cc(NS(=O)(=O)c3ccccc3)ccc2O[C@H]1CN(C)S(=O)(=O)c1ccc(Cl)cc1`?
U2OS ROS induce: 28

What do the screens show for `CN(Cc1ccccc1)C(=O)CN(C)S(=O)(=O)c1ccc2c(c1)C(C)(C)C(=O)N2C`?
U2OS ROS induce: 18

How did CCc1ccc(NC(=O)c2cc3c(s2)-c2ccccc2S(=O)(=O)C3)cc1 do in these assays?
U2OS ROS induce: 50

Results for C[C@@H]1CCCCO[C@H](CN(C)C(=O)c2ccccc2)[C@@H](C)CN([C@H](C)CO)C(=O)c2cc(NS(=O)(=O)c3cccs3)ccc2O1 ?
U2OS ROS induce: 9

How did C[C@H](CO)N1C[C@H](C)[C@@H](CN(C)Cc2ccc(Cl)c(Cl)c2)Oc2ccc(NC(=O)Cc3cn(C)c4ccccc34)cc2C1=O do in these assays?
U2OS ROS induce: 152*

Results for O=C(NC(=O)N1CCCCC1)c1ccc(-c2csnn2)cc1 ?
U2OS ROS induce: -5

What do the screens show for `C=CCNC(=O)CN1N=C(c2ccccc2)CCC1=O`?
U2OS ROS induce: -11

What do the screens show for `COCCOC(=O)N1C(=O)[C@@]2(c3ccccc31)[C@H](c1ccc(OCCO)cc1)N1[C@H](c3ccccc3)[C@H](c3ccccc3)OC(=O)[C@H]1[C@@H]2C(=O)NC[C@H](O)c1ccccc1`?
U2OS ROS induce: 189*

How did Cc1ccc(NC(=O)N2CCC(N(C)C(C)C)CC2)cc1C do in these assays?
U2OS ROS induce: -13

How did CCOC(=O)c1cnc2c(ccc3ccccc32)c1NCCOC(=O)c1cccnc1 do in these assays?
U2OS ROS induce: 248*

How did COc1ccc(-c2cc(=O)c3ccccc3o2)cc1 do in these assays?
U2OS ROS induce: 10

How did Cc1ccc(NC(=O)CCn2nnc(-c3ccc(OCc4ccccc4F)cc3)n2)cc1C do in these assays?
U2OS ROS induce: 0

How did COc1ccc([Si](C)(C)[C@H]2[C@H](CCO)O[C@@]3(C(=O)N(Cc4ccc(NC(=O)[C@H](C)O)cc4)c4ccccc43)[C@@H]2C)cc1 do in these assays?
U2OS ROS induce: 44

How did CCCn1cc(SCC(=O)N2N=C(c3cccs3)CC2c2ccc(OC)cc2)c2ccccc21 (configuration not stated) do in these assays?
U2OS ROS induce: 29

Results for C[C@@H]1CCCCO[C@H](CN(C)S(=O)(=O)c2ccc(Cl)cc2)[C@@H](C)CN([C@H](C)CO)C(=O)c2cc(NS(=O)(=O)c3ccc(Cl)cc3)ccc2O1 ?
U2OS ROS induce: 51

Results for COc1ccc(-n2c(C)nnc2SCC(=O)Nc2cccc(C(F)(F)F)c2)cc1 ?
U2OS ROS induce: 2

How did O=C(NCc1ccc(Cl)cc1)c1ccc2c(c1)N(Cc1cccc(F)c1)C(=O)CS2=O (configuration not stated) do in these assays?
U2OS ROS induce: -12

How did C[C@H](CO)N1C[C@H](C)[C@@H](CN(C)Cc2ccc3c(c2)OCO3)Oc2ccc(NC(=O)CCCCCC(=O)Nc3ccccc3N)cc2C1=O do in these assays?
U2OS ROS induce: 18

How did CCC(C)NC(=O)c1cnn2c(C(F)(F)F)cc(-c3ccccc3)nc12 (configuration not stated) do in these assays?
U2OS ROS induce: 129*
